N370S GC mod: inhibitors or activators of N370S glucocerebrosidase for Gaucher disease; P04062; N370S GC spleen homogenate, 4MU-glucoside fluorescence; Potency, µM (top dose mostly 59.4 µM), inactives show top-dose activity change, negative = inhibition, most hits filed as inhibitors; 330,000 tested, 0.092% active;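 note: 0% = full enzyme activity and -100% = no enzyme basal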
aGlu spleen mod: lysosomal alpha-glucosidase (human) modulation | P10253 | human spleen homogenate, 4-MU-alpha-glucoside fluorescence | Potency, µM (doses to about 79.9 µM), inactives show at the top dose activity change, negative = inhibition, most hits filed as inhibitors | 240,000 tested, 0.006% active;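 note: 0% = enzyme with vehicle and -100% = no enzyme basal signal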
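Human spleen homogenate (1 ug) with 4-methylumbelliferyl-alpha-D-glucopyranoside (1 mM final) in 50 mM citrate/phosphate pH 5.0, 0.01% Tween-20; 40 min at 37 C. Stopped at pH 10; 4-MU fluorescence Ex 365/Em 440 nm; AC50 by Hill fit.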
LMNA splice mod: changes lamin A minigene splicing in HeLa cells; HeLa LMNA splicing GFP/RFP minigene ratio, 48 h; 200,000 tested, 0.01% active; Potency, µM (titrated, usually from 46.1 µM), for the others: top-dose ratio change, negative = inhibition, usual class: inhibitors; active = well fitted inhibition curve with a large enough effect in the signal ratio, with a control signal flat, not every such curve was filed as active; inconclusive = small, poorly fitted or top-dose-only effect, or effect the other way, or a change in a side signal; the % refers to the signal ratio
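S3 HeLa cells stably expressing lamin A-EGFP splicing minigene plus DsRed2, 600 cells/well, 48 h compound exposure at 37C. Laser-scanning cytometry; analysed as GFP (500-530 nm)/RFP (575-640 nm) total intensity ratio; 0.5% DMSO vehicle.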
GAA inh: inhibitors of human lysosomal alpha-glucosidase. Potency, µM (series often up to 76.9 µM), for inactives: at the highest dose activity change, negative = inhibition, hits mostly inhibitors. purified human GAA, 4-MU-alpha-glucoside fluorescence. 200,000 tested, 0.005% active. P10253;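 note: plate controls were uninhibited enzyme wells for no effect and no-enzyme background for full effect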
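qHTS format, compound range up to 77 uM. Human lysosomal enzyme at 4 nM, 400 uM 4-MU glucoside substrate, pH 5.0, 20 min room temperature; fluorescence after alkaline stop gives activity normalized to controls.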
GAA glycogen: GAA glycogen-cleavage inhibition or activation; P10253; recombinant GAA, glycogen substrate, Amplex Red glucose oxidase fluorescence; Potency, µM (top dose mostly 76.4 µM), inactives show at the highest dose activity change, negative = inhibition, usual class: inhibitors; 300,000 tested, 0.38% active;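 note: 0% = full enzyme reaction and -100% = no-enzyme basal signal; the screen sought inhibitors and activators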
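Natural-substrate format: glycogen cleavage by 4 nM human enzyme, glucose read by Amplex Red coupling (Ex 573, Em 610 nm). Normalized to enzyme and no-enzyme controls.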
Active calls of the source: *; ? = inconclusive; . = no result given; [ ] = dose if it differs, or a comment. Most compounds without a hit are left out; they make up all but 0.41% or so of the library. Unless noted, calls come from the whole dose curve; as a rule, active = well fitted curve in the direction sought with a large enough effect; inconclusive = small, poorly fitted or top-dose-only effect, or another doubt; inactive = no such curve, though single readings can be large; an effect the other way counts as inactive or inconclusive. Unless noted, % is set by controls: 0 for no effect and ±100 for the full control effect; potency is the fitted concentration of half-maximal effect.

SMILES	N370S GC mod	aGlu spleen mod	LMNA splice mod	GAA inh	GAA glycogen
Nc1nc(C2CCOCC2)cs1	-7%	0%	.	.	6%
S=C(NCc1ccccc1)Nc1cccc(Cl)c1	?	-8%	?	-1%	8%
COc1ccc2c(c1)c(C(=O)N/N=C/c1ccc(O)c(O)c1)c(C)n2C	-1%	-23%	?	-9%	32µM*
O=C(N/N=C/c1ccncc1)c1cccc(N/N=C/c2ccncc2)c1	-14%	-2%	?	0%	-3%
Cc1ccc(NC(=S)NNc2ccc([N+](=O)[O-])cc2S(=O)(=O)Nc2ccccc2C(=O)O)cc1C	10%	1%	1%	0%	22µM*
C[C@H](NC(=O)CNC(=O)[C@@H](NC(=O)[C@H](Cc1ccccc1)NC(=O)CNC(=O)CNC(=O)[C@@H](N)Cc1ccccc1)[C@@H](C)O)C(=O)N[C@@H](CCCN=C(N)N)C(=O)N[C@@H](CCCCN)C(=O)N[C@@H](CO)C(=O)N[C@@H](C)C(=O)N[C@@H](CCCN=C(N)N)C(=O)N[C@@H](CCCCN)C(N)=O	-1%	-2%	.	.	.
COc1ccc([C@@H]2CC(=O)c3c(O)cc(O[C@@H]4O[C@H](CO[C@@H]5O[C@@H](C)[C@H](O)[C@@H](O)[C@H]5O)[C@@H](O)[C@H](O)[C@H]4O)cc3O2)cc1	-4%	3%	.	.	.
Cn1c(N)c(C(=O)CSc2nc3ccccc3c(=O)n2CCCN2CCOCC2)c(=O)n(C)c1=O	-2%	10%	-18%[46 µM]	-4%	2%
S=c1[nH]c(-c2ccccc2)cn1/N=C/c1ccc(Br)cc1	29%	-7%	.	-19%	-13%
Oc1ccc(C2=Nn3c(nnc3-c3ccco3)SC2)cc1O	-13%	-4%	-16%	1%	16µM*
Cc1ccn2c(NCc3ccccc3)c(-c3cccs3)nc2c1	11µM*	3%	6%[46 µM]	-21%	?
COC(=O)C1=C[C@@H](C(=O)OC)C2C3=C(C(=O)[C@]2(C)NC(=O)c2ccccc2)[C@H](C)[C@@H]2C(=O)N(C)C(=O)[C@@H]2[C@@H]3C1 (some centres undefined)	3%	14%	.	.	.
CCC(Sc1nnc2c(n1)[nH]c1ccccc12)C(=O)Nc1nnc(C(C)C)s1 (centres undefined)	.	.	.	.	-6%[76.3 µM]
CCNc1c([N+](=O)[O-])ncn1C	-5%	-9%	5%	-8%	3%
Cc1nnc(N/N=C/c2cc([N+](=O)[O-])c(N3CCC(C)CC3)cc2N2CCC(C)CC2)n1N	-14%	-7%	?	?	31µM*
CCc1ccc(Nc2c([N+](=O)[O-])c(=O)oc3ccccc23)cc1	-6%	10%	.	.	-1%
Cn1cc(CN(CCCN2CCOCC2)C(=S)Nc2cccc(Cl)c2)c2ccccc21	10µM*	-2%	?	1%	-20%
O=C(O)c1cc(-c2ccc(/C=N/Nc3ccc(Cl)cc3)o2)ccc1Cl	1%	-12%	17%	3%	28µM*
Nc1ccc2nc(-c3cc(Cl)c(N)c(Cl)c3)[nH]c2c1	1%	-1%	-27%	4%	12µM*
Clc1ccccc1-c1nc(NCc2cccs2)c2ccccc2n1	7.1µM*	4%	?	.	.
Oc1cccc(Nc2nc(-c3ccccc3Cl)nc3ccccc23)c1	1µM*	.	.	.	-6%
Cn1c(/C(C#N)=C/c2ccccc2Br)nc2ccccc21	.	.	.	.	-22%[76.3 µM]
Cc1cccc(C(=O)Nc2cccc(C(=O)N3CCOCC3)c2)c1	.	0%	-3%	-3%	7%
COc1cccc(CNc2ncc(Br)cc2Br)c1O	13%	-1%	?	-5%	25µM*
CC(C)c1ccc(NC(=O)C2CCN(S(=O)(=O)c3cccc4nsnc34)CC2)cc1	.	.	.	.	14%[76.3 µM]
SMILES	N370S GC mod	aGlu spleen mod	LMNA splice mod	GAA inh	GAA glycogen
CCOc1cc(C2C3=C(CCCC3=O)N(C)C3=C2C(=O)CCC3)cc(Cl)c1O	-5%	0%	-7%	-4%	?
O=c1cc(-c2ccc(F)cc2)[nH][nH]1	-5%	0%	4%	-2%	-4%
Cc1ccc(NC(=O)c2[nH]cnc2C(=O)NN)cc1	-3%	-5%	?	?	20µM*
Cc1ccccc1-c1nc(NCc2cccs2)c2ccccc2n1	7.1µM*	2%	?	.	.
C(=N\Nc1nc2ccccc2[nH]1)/c1ccc2c(c1)OCO2	-4%	.	12%[9.22 µM]	-7%	16µM*
O=S(=O)(Nc1nccs1)c1ccc(NCc2cc(Br)cc(Br)c2O)cc1	-2%	-3%	.	-7%[15.4 µM]	-10%
O=[N+]([O-])/C(C=Nc1ccccc1O)=C\Nc1ccccc1O	-13%	-1%	.	.	3.5µM*
CC(C)[C@H](NC(=O)[C@@H](Cc1c[nH]c2ccccc12)NC(=O)[C@H](Cc1ccc(O)cc1)NC(=O)[C@@H](N)CC(=O)O)C(=O)N[C@H](Cc1c[nH]c2ccccc12)C(=O)N[C@H](Cc1c[nH]c2ccccc12)C(=O)N[C@@H](CCCCN)C(N)=O	-1%	4%	.	.	.
CC(=O)Nc1ccc(S(=O)(=O)Nc2cccc(-c3ccc(N4CCC(C)CC4)nn3)c2)cc1	.	.	-5%[46 µM]	.	.
COc1ccc(/C=N/c2oc(-c3ccccc3)cc2C#N)cc1OC	11%	1%	-15%	3%	25µM*
CC1(C)CCC[C@@](C)([C@H]2CC[C@]3(C)[C@@H]2[C@H](O)CC2[C@@]4(C)CC[C@H](O)C(C)(C)[C@@H]4[C@@H](O)C[C@]23C)O1 (some centres undefined)	1%	6%	.	.	.
COc1cccc(N2C(=O)CC(Nc3ccc(N4CCOCC4)cc3)C2=O)c1 (centres undefined)	-4%	-7%	17%	0%	3.5µM*
c1ccc(-c2nc3ccccn3c2NCc2ccc3c(c2)OCO3)cc1	?	6%	-7%	8%	25µM*
Cc1ccc(NC(=S)NNC(=O)c2cn(C)nc2C)cc1	1%	2%	-1%	-3%	28µM*
Cc1nn(CC(=O)Nc2ccc(C(C)C)cc2)c(=O)c2c(C)n(-c3ccc(Cl)cc3)nc12	.	.	0%[46 µM]	.	.
O=C1C=C(NCc2ccccc2)c2ccccc2C1=O	-20%	11%	?	2%	10%
CCOC(=O)c1ccccc1N1C(=O)CSC1=S	4%	-6%	-4%	0%	28µM*
Cc1c(N=Cc2ccc(-c3ccc(Cl)cc3)o2)c(=O)n(-c2ccccc2)n1C	5%[2.35 µM]	2%	18%	-7%	-11%
O=C(N/N=C/C1CCCCC1)c1cc(Cl)ccc1O	2%	-5%	-1%	-18%	35µM*
COc1cccc(/C=C2/C(=O)NN(c3ccc(C)c(C)c3)C2=O)c1	2%	.	.	.	32µM*
NCCCC[C@H](NC(=O)[C@@H](Cc1ccccc1)NC(=O)[C@H](Cc1c[nH]c2ccccc12)NC(=O)[C@@H](CCCCN)NC(=O)[C@@H](Cc1c[nH]c2ccccc12)NC(=O)[C@@H](N)Cc1cnc[nH]1)C(N)=O	-1%	6%	.	.	.
Cc1ccc(S(=O)(=O)Nc2cc(C)c(O)cc2C)cc1	-9%	3%	.	4%	3.5µM*

Screening results as filed in PubChem.
